From PubChem
RAM inhibit: blocks the yeast RAM network | inhibition, % at 50 µM | 1.8% of 190,000 active | S. cerevisiae dse1pr::URA3 reporter, 5-FOA growth OD615, 2 d; analog-sensitive cbk1-as2 kinase mutant strain | AID 868;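 active = inhibition above a set limit, 3 SD over mean compound inhibition, cut at about 8.4% in these data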;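 note: 0% = DMSO-only wells with no growth and 100% = 10 µM 1-NA-PP1 full growth; inhibition rescues growth on 5-FOA so higher OD means more RAM inhibition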
WT yeast gro inh: growth inhibition of WT yeast, mitochondrial fusion screen. inhibition, % at 10 µM. AID 1362. 2.1% of 190,000 active. mitochondrial fusion phenotypic screen, WT strain; in the data active = inhibition above about 58%; tested in S. cerevisiae
Lmaj promast: reduces viability of Leishmania major promastigotes. resazurin fluorescence viability. inhibition, % at 10 µM. 9% of 200,000 active. AID 1063; in the data active = inhibition above about 50%;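 note: promastigotes grown with compound for 44 hours at 28 °C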
CHOP inhibitor: blocks CHOP induction under ER stress; CHO-K1 CHOP-promoter luciferase, tunicamycin-induced, 15-18 h; inhibition, % at 10 µM; 3.8% of 220,000 active; AID 2732;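 active = compounds that reduced the stress-induced luciferase reporter signal by more than about 70% of percent inhibition, limit read from the data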;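 note: 0% = tunicamycin plus vehicle and 100% = wells without tunicamycin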
Active calls of the source: *. Most compounds without a hit are left out; they make up all but 13% or so of the library.

`Cn1nnnc1Sc1ncnc2scc(-c3ccc(F)cc3)c12` gave RAM inhibit 2, WT yeast gro inh -7, Lmaj promast 91* and CHOP inhibitor -22.
Screening S=C(c1ccc(N2CCCC2)cc1)N1CCCCC1 returned RAM inhibit 2, WT yeast gro inh 5, Lmaj promast 88* and CHOP inhibitor -12.
CC(C)(C)c1ccc(Cn2c(=N)n(CC(O)c3ccco3)c3ccccc32)cc1 (stereo not given) was read as RAM inhibit 1, WT yeast gro inh 59*, Lmaj promast 100* and CHOP inhibitor 76*.
Screening CC(=O)CSc1ccc(-c2nc3cc(C)c(C)cc3[nH]2)cn1 returned RAM inhibit 0, WT yeast gro inh -5, Lmaj promast 80* and CHOP inhibitor 47.
Screening Cn1c(C(=O)N2CCc3ccccc3C2)cc2oc3ccccc3c21 returned RAM inhibit 2, WT yeast gro inh 66*, Lmaj promast -7 and CHOP inhibitor 24.
`COC(=O)Nc1ccc(S(=O)(=O)N2CCCc3ccccc32)cc1` gave RAM inhibit 0, WT yeast gro inh -1 and Lmaj promast 42.
`CCOc1ccccc1NC(=S)NCCc1ccc(F)cc1` gave RAM inhibit 0, WT yeast gro inh 62*, Lmaj promast 9 and CHOP inhibitor -18.
CC(C)(CO)CNC(=O)c1ccc(OC2CCN(C(=O)C3CC3)CC2)cc1 was read as RAM inhibit -1, WT yeast gro inh 10, Lmaj promast 1 and CHOP inhibitor 14.
`COc1cc(CN2CC(=O)N(c3ccc(C)cc3)C2=S)cc(OC)c1OC` gave RAM inhibit 5, WT yeast gro inh -16, Lmaj promast 82* and CHOP inhibitor 24.
`CCCCCC(=O)NC(=S)Nc1ccc(N2CCCCC2)c(Cl)c1` gave RAM inhibit 9.6*, WT yeast gro inh 3, Lmaj promast 1 and CHOP inhibitor 8.
For COc1ccc(Cl)cc1NC(=S)NCCSc1ccc(C)cc1 the results were RAM inhibit 9.4*, WT yeast gro inh 78*, Lmaj promast 0 and CHOP inhibitor 47.
`CN(CC(=O)Nc1nc2ccccc2s1)S(=O)(=O)c1ccc(Cl)cc1` gave RAM inhibit 1, WT yeast gro inh 7, Lmaj promast 88* and CHOP inhibitor 84*.
For CCOC(=O)N1CCN(C2OC(=O)c3ccccc32)CC1 (stereo not given) the results were RAM inhibit 0, WT yeast gro inh 13, Lmaj promast -5 and CHOP inhibitor 13.
For COc1ccc(S(=O)(=O)N2CCCCC2)cc1NC(=S)Nc1cccc(Cl)c1C the results were RAM inhibit 1, WT yeast gro inh 35, Lmaj promast 11 and CHOP inhibitor 50.
Screening CCCCOc1ncnc2c1[nH]c1ccc(OCC)cc12 returned RAM inhibit 2, WT yeast gro inh 47, Lmaj promast 12 and CHOP inhibitor -28.
For Cc1cccc(NC(=O)CN2C(=O)S/C(=C\C(=O)Nc3ccc(Cl)cc3)C2=O)c1 the results were RAM inhibit 6, WT yeast gro inh 2, Lmaj promast 54* and CHOP inhibitor 30.
For Cc1nc(/N=C(\N)N(C)C)[nH]c(=O)c1C the results were CHOP inhibitor -17.
`CC1CCCN(CC(O)COC(c2ccccc2)c2ccccc2)C1` (stereo not given) gave RAM inhibit 1, WT yeast gro inh 8, Lmaj promast 99* and CHOP inhibitor 8.
CC(=O)NC1CC2CCCC(C1)N2CC(=O)N1CCCc2ccccc21 (stereo not given) was read as RAM inhibit 2, WT yeast gro inh 21, Lmaj promast -1 and CHOP inhibitor 7.
Screening Cc1cccc(NC(=S)N/N=C2/CCCCc3ccccc32)c1 returned RAM inhibit 4, WT yeast gro inh 63*, Lmaj promast 29 and CHOP inhibitor 12.
For CCOC(=O)Oc1ccc2oc(C)c(C(=O)OCCOC)c2c1 the results were RAM inhibit 2, WT yeast gro inh 9, Lmaj promast -8 and CHOP inhibitor -24.
Screening CCOc1cc2c(cc1OCC)C(c1ccc(OC)cc1)N(c1ccccc1)C(=O)C2 (stereo not given) returned RAM inhibit 4, WT yeast gro inh 20, Lmaj promast 10 and CHOP inhibitor 20.
Cc1ccccc1-c1ncc(CN2CCN(C3CCCCC3)C(CCO)C2)cn1 (stereo not given) was read as RAM inhibit 0, WT yeast gro inh -12, Lmaj promast 56* and CHOP inhibitor -5.
Screening CCOC(=O)Nc1sc(C)c(C)c1C(N)=O returned RAM inhibit 1, WT yeast gro inh -14, Lmaj promast -2 and CHOP inhibitor -1.
For COc1ccc(S(=O)(=O)N2CCN(Cc3ccc(Cl)cc3)CC2)cc1 the results were RAM inhibit 1, WT yeast gro inh 19, Lmaj promast 51* and CHOP inhibitor 42.
For CC1CC(OCC(O)C[N+]2(C)CCOCC2)CC(C)(C)C1 (stereo not given) the results were RAM inhibit 1, WT yeast gro inh -2, Lmaj promast -7 and CHOP inhibitor -16.
Screening COc1ccc(CCNC(=O)CSc2nc(C)cs2)cc1 returned RAM inhibit 2, WT yeast gro inh -7, Lmaj promast -4 and CHOP inhibitor 5.
`C=CCc1cccc2cc(C(=O)Nc3ccccc3C(=O)O)c(=O)oc12` gave RAM inhibit 2, WT yeast gro inh 2, Lmaj promast -5 and CHOP inhibitor 50.
For Cc1ccc(S(=O)(=O)N(CC(O)CN2CCCCC2)c2ccccc2)cc1 (stereo not given) the results were RAM inhibit 3, WT yeast gro inh 2, Lmaj promast 0 and CHOP inhibitor 31.
`O=C(Nc1ccccn1)c1ccc2c(c1)OCCO2` gave RAM inhibit 1, WT yeast gro inh 15, Lmaj promast 0 and CHOP inhibitor 11.
For Cc1cc(C)nc(SCc2nc(N)nc(-c3ccccc3O)n2)n1 the results were RAM inhibit 2, WT yeast gro inh -1, Lmaj promast 16 and CHOP inhibitor 22.
`CCCCCCCCn1c2c(c(=N)c3ccccc31)CCC2` gave RAM inhibit 0, WT yeast gro inh 69, Lmaj promast 100* and CHOP inhibitor 77*.
O=C(N/N=C/C1=C(N2CCOCC2)C(=C\c2ccccc2)/CC1)Nc1ccccc1 was read as RAM inhibit 4, WT yeast gro inh -12, Lmaj promast 6 and CHOP inhibitor 82*.
Screening CC1CN(CCCCOc2ccc(C(C)C)cc2)CC(C)O1 (stereo not given) returned RAM inhibit 0, WT yeast gro inh 24, Lmaj promast 91* and CHOP inhibitor 66.
`CCCN(CCC)CCCNc1ccc(C(=O)Nc2cccc(OC)c2)cc1[N+](=O)[O-]` gave RAM inhibit 1, WT yeast gro inh 3, Lmaj promast 98* and CHOP inhibitor 5.
`COc1ccccc1CNC(=S)Nc1cc(C)ccc1C` gave RAM inhibit -1, WT yeast gro inh 66*, Lmaj promast 30 and CHOP inhibitor 8.
